# Screening data: PubChem, The Scripps Research Institute Molecular Screening Center
# ADAM17 inh – ADAM17 inhibition, QFRET primary screen; P78536; recombinant ADAM17, EDANS/DABCYL FRET peptide cleavage; inhibition, % at 6.95 µM; hit rate 0.83% among 370,000;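 active means inhibition above the mean of compounds lying between control limits plus 3 SD, set per campaign, cut at about 8.5% in these data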;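 further: 0% = DMSO-only wells as the low control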
# Target sequence (P78536 215-824 limits assumed): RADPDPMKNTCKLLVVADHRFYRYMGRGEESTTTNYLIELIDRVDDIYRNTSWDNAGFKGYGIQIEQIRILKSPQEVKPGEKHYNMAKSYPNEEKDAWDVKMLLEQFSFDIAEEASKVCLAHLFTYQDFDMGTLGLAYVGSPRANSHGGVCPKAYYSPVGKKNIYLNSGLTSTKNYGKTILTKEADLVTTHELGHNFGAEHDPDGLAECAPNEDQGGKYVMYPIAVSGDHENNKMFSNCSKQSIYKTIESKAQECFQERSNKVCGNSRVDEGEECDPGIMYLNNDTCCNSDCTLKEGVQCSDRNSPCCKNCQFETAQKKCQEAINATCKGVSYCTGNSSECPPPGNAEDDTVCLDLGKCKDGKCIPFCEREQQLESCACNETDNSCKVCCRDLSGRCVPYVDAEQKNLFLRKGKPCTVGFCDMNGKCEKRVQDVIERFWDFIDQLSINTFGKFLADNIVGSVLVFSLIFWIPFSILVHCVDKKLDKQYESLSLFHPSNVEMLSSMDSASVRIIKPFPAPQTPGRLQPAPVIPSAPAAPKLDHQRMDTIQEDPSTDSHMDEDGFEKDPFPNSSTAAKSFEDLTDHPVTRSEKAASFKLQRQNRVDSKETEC
# PLCb3 inh – blocks human PLC-beta3 enzyme activity | Purified PLC-beta3, fluorogenic substrate, fluorescence | inhibition, % at 12.2 µM | hit rate 0.18% among 370,000 | AID 720704;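 further: 0% = median of compound wells on plate and 100% = full blocker control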
# ADAM10 inh – inhibitors of human ADAM10. hit rate 0.62% among 370,000. recombinant ADAM10, EDANS/DABCYL FRET peptide cleavage, 3 h. O14672. inhibition, % at 7 µM;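 active means inhibition above a per-campaign cutoff equal to the mean of compounds falling between control-based bounds plus 3 SD, cut at about 20% in these data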;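 further: 0% = DMSO wells while the 100% control is not disclosed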
# proKLK7 act – activates the human kallikrein-7 zymogen | P49862 | purified proKLK7, EDANS-DABCYL substrate fluorescence; 100% is mature enzyme control, 0% vehicle | activation, % at 7 µM | hit rate 0.9% among 370,000 | AID 652039;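 active means activation above the mean of all tested compounds plus 3 SD, computed per campaign excluding outliers beyond control limits, cut at about 13% in these data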
# PLC-gamma1 inh – inhibitors of human phospholipase C gamma1 | P19174 | purified PLC-gamma1, fluorogenic substrate, fluorescence | inhibition, % at 12.2 µM | hit rate 0.84% among 370,000 | AID 720700; in the data active means inhibition above about 9.5%
# ADAM10 confirm – human ADAM10 inhibition, confirmation; shares compounds with ADAM10 inh; ADAM10 QFRET peptide cleavage, EDANS fluorescence; inhibition, % at 6.95 µM; hit rate 1% among 2,100; AID 743208;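 active means inhibition above about 20% chosen separately for each screening run, limit read from the data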;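 further: 0% = DMSO wells and 100% = marimastat wells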
# ADAM17 counter – ADAM17 inhibition, counter-screen for ADAM10 exosite hits; AID 743214; ADAM17 QFRET peptide cleavage, EDANS fluorescence; shares compounds with ADAM10 inh; inhibition, % at 6.95 µM; hit rate 0.5% among 2,100;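 active means mean triplicate inhibition above the solvent-only control wells' mean plus 3 SD, cut at about 12% in these data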;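 further: 0% = DMSO wells and 100% = marimastat wells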
# ADAM10 ctr – ADAM10 inhibition, counter-screen for ADAM17 exosite hits. shares compounds with ADAM17 inh. recombinant ADAM10, EDANS/DABCYL FRET peptide cleavage, 3 h. inhibition, % at 6.95 µM. hit rate 47% among 2,900;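 active means mean inhibition over the triplicate runs exceeds the activity threshold set in the earlier primary screen, cut at about 20% in these data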;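 further: 0% = DMSO wells and 100% = marimastat wells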
# ADAM17 confirm – human ADAM17 inhibition, confirmation; inhibition, % at 6.95 µM; recombinant ADAM17, EDANS/DABCYL QFRET peptide cleavage; shares compounds with ADAM17 inh; hit rate 65% among 2,900; AID 743257;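 active means mean inhibition across replicates above the hit cutoff set in the primary screen, cut at about 8.5% in these data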;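 further: 0% = DMSO wells and 100% = marimastat wells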
# PLCgamma1 ctr – PLC-gamma1 inhibition, counter-screen for PLC-beta3 hits; purified PLC-gamma1, fluorogenic substrate, fluorescence; hit rate 3.1% among 3,300; shares compounds with PLC-gamma1 inh; inhibition, % at 12.3 µM; in the data active means inhibition above about 9.5%
# PLCb3 confirm – confirmation of human PLC-beta3 inhibitors; shares compounds with PLC-gamma1 inh; purified PLC-beta3, fluorogenic substrate fluorescence; inhibition, % at 12.3 µM; hit rate 1% among 3,300; AID 743261
# Starred values were filed as active, the others as inactive; . = no result shown. In the library only some 2.9% were active in any assay of this set; here they are far more common. Unless noted, no stated cut-off is given here; in the data, active means inhibition above about 11%; inactive means the rest.
SMILES,ADAM17 inh,PLCb3 inh,ADAM10 inh,proKLK7 act,PLC-gamma1 inh,ADAM10 confirm,ADAM17 counter,ADAM10 ctr,ADAM17 confirm,PLCgamma1 ctr,PLCb3 confirm
Cc1ccc(C)c(S(=O)(=O)N2CCC(c3nc4c(nnn4Cc4ccc(F)cc4)c(=O)[nH]3)CC2)c1,8.2,-1.6,8.9,0.4,6.5,.,.,.,.,.,.
CCCCCCn1c(=O)n2n(c1=O)[C@@H]1CN(S(=O)(=O)c3ccc(C)cc3)C[C@]1(O)[C@@H](OC(=O)NCc1ccccc1)C2,9.9*,3.1,22.0*,-0.6,-0.3,4.4,1.0,33.3*,15.8*,.,.
CCn1c(NCc2ccccc2NS(=O)(=O)c2ccc(C)cc2)nc2ccccc21,16.1*,12.3*,27.4*,-0.8,8.9,5.6,2.5,23.6*,14.9*,-0.1,0.2
CC(C)(C)OC(=O)N1CCC(N[C@@H](Cc2ccccc2)C(=O)NCCc2c[nH]c3ccccc23)(C(=O)NC2CCCCC2)CC1,10.4*,3.4,23.8*,.,8.0,6.9,1.5,34.0*,19.4*,.,.
COC(=O)c1ccc(Cl)c(NC(=O)CN(c2ccc(OC)cc2)S(=O)(=O)c2ccccc2)c1,18.4*,8.2,34.6*,1.4,13.5*,3.8,0.6,25.7*,15.6*,-1.4,-5.2
COCCn1c(SCC(=O)N2CCCC2)nc2c(c1=O)SCC2,7.3,10.7*,21.0*,0.5,6.5,5.8,1.5,.,.,4.0,3.9
O=C(/C=C/c1ccc(Cl)cc1)N1CCN(c2c(Cl)cccc2[N+](=O)[O-])CC1,11.5*,10.4,23.3*,0.8,17.0*,4.0,1.1,19.3,8.7*,-7.2,1.7
COc1ccc(CN(CC(=O)NCc2ccccc2)C(=O)CCC(=O)Nc2nccs2)cc1,-1.5,0.8,-0.3,-0.7,0.7,.,.,.,.,.,.
COc1ccc(CC(=O)N/N=C/c2cccn2-c2ccc([N+](=O)[O-])cc2)cc1OC,7.6,4.1,21.1*,-0.9,11.8*,0.0,-0.1,.,.,4.2,4.0
COc1ccc(NC(=O)Nc2ccc3c(c2)C(=O)N([C@H](C)CO)C[C@H](C)[C@@H](CN(C)C(=O)Nc2ccc(C(F)(F)F)cc2)O3)cc1,15.5*,6.0,32.0*,0.8,5.8,4.8,0.1,20.6*,11.6*,.,.
Cc1ccc(Cn2nnc3c(=O)[nH]c(C4CCN(S(=O)(=O)c5cc(C)ccc5C)CC4)nc32)cc1,15.0*,2.7,43.1*,1.1,11.8*,5.0,2.5,24.8*,11.5*,5.9,3.6
CCOC(=O)c1c(C)nc2c(c1-c1ccc(OC)cc1)C(=O)CC(C)(C)C2,-1.2,4.2,3.7,0.1,9.3,.,.,.,.,.,.
NCCN1CCN(S(=O)(=O)c2ccc3c(c2)CCN3C(=O)C2CCC2)CC1,-2.1,1.2,-3.6,0.3,0.5,.,.,.,.,.,.
Cc1cc2oc(=O)cc(-c3ccccc3)c2c(C)c1-c1ccc(O)cc1,16.1*,-5.9,33.1*,-0.4,8.2,7.7,3.0,18.8,12.7*,.,.
O=C(COc1ccc(F)cc1F)Nc1cccnc1,-1.7,-4.9,1.7,-0.1,-0.2,.,.,.,.,.,.
CCNC(=O)CSc1nc2ccccc2c(=O)n1-c1cccc(OC)c1,-2.5,5.0,-6.9,0.1,-0.7,.,.,.,.,.,.
O=C(Nc1ccc(Cl)c(S(=O)(=O)N2CCCCC2)c1)c1ccncc1,-4.4,-7.7,-1.1,0.2,3.5,.,.,.,.,.,.
COc1cc2c(cc1OC)C(SC)=NC1(CCCC1)C2,-0.1,2.5,-1.7,0.4,-3.3,.,.,.,.,.,.
COc1cccc(C(=S)N2CCCC2)c1OC,-3.4,-6.0,-7.1,-0.7,-0.1,.,.,.,.,.,.
O=C(Nc1ccc(Cl)c(Cl)c1)OCCNC(=O)c1cccc(Cl)c1,9.0*,-1.3,28.1*,0.5,-1.0,4.6,1.3,28.2*,15.7*,.,.
C[C@@H]1CCCCO[C@@H](CN(C)S(=O)(=O)c2ccccc2)[C@@H](C)CN([C@H](C)CO)C(=O)c2cc(NS(=O)(=O)c3ccc(F)cc3)ccc2O1,16.7*,8.1,27.4*,0.3,16.6*,4.1,0.3,28.1*,15.4*,-1.8,-5.5
Cc1cc(Nc2ccc(Cl)cc2)n(-c2cccc(Cl)c2)n1,9.8*,1.8,23.9*,-0.3,12.2*,7.5,2.1,16.5,11.3*,-6.8,-6.0
Cc1cc(N2CCCCC2)nc(SCc2ccc(C#N)cc2)n1,8.6*,6.0,25.6*,0.9,10.6*,3.2,0.5,20.4*,13.1*,-1.3,-1.2
COC(=O)[C@]12C[C@H](CC(=O)NCC34CC5CC(CC(C5)C3)C4)C(=O)N(CCC3=CCCCC3)C1=C[C@H](C1CCCC1)O[C@@H]2C,-7.2,0.2,-8.0,0.6,0.3,.,.,.,.,.,.
O=C(CSc1ccc(Br)c2cccc(Cl)c12)Nc1ccc(S(=O)(=O)Nc2nccs2)cc1,15.8*,-3.5,31.8*,0.2,11.0*,11.1,5.2,22.7*,13.8*,-6.1,-9.9
SMILES,ADAM17 inh,PLCb3 inh,ADAM10 inh,proKLK7 act,PLC-gamma1 inh,ADAM10 confirm,ADAM17 counter,ADAM10 ctr,ADAM17 confirm,PLCgamma1 ctr,PLCb3 confirm
O=C(/C=C/c1ccc(O)c(O)c1)c1ccc(S(=O)(=O)N2CCCCCC2)cc1,18.3*,7.0,34.3*,-0.2,10.9*,5.6,1.6,26.9*,16.7*,-1.1,-2.3
Cc1ccc(C(=O)Nc2ccc(S(=O)(=O)NCc3ccco3)cc2)cc1,-5.2,-1.2,-1.1,-0.6,1.0,.,.,.,.,.,.
O=C(NCCc1ccccc1)OCc1cn(Cc2ccccc2C(F)(F)F)nn1,2.7,-3.0,0.8,0.3,-1.6,.,.,.,.,.,.
CCOc1ccc(NC(=O)OCCN2CCN(CCc3ccccc3)C(C)C2)cc1 (stereo not given),-2.7,5.2,-10.6,-0.8,2.9,.,.,.,.,.,.
CCCCCCCCNS(=O)(=O)/C=C/c1ccccc1CNC(=O)OC(C)(C)C,10.7*,-7.9,20.9*,0.2,-5.7,12.2,3.3,31.4*,14.9*,.,.
C#CCn1c(S(=O)(=O)Cc2ccc(C)cc2)nc(-c2ccccc2)c1-c1ccccc1,6.2,-2.2,22.8*,0.1,10.0*,7.6,3.5,.,.,1.1,-5.6
Cc1ccc(C(=O)CCC(=O)N(C)CC(=O)Nc2ccccc2Br)cc1,-5.1,-9.6,-6.4,-0.9,-0.5,.,.,.,.,.,.
